Test results taken from PubChem BioAssay (NCI).
Several values for one entry are separate records, joined by “and”; a condition that tells them apart may be missing. Equal entries are not always repeated. The panel holds about 83,000 compounds, 20% with a hit somewhere; the sample as a whole holds those more often.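 Plates (96-well) were seeded with cells, treated with compound at one concentration, and incubated for 48 hours before percent growth was determined.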 Activity calls are given as the source filed them. How the source made its calls: active means growth percent below 10; inactive means the rest. Where a SMILES comes first, the peptide text is derived from it. The star is where a group is joined. Trt = c1ccc(C(c2ccccc2)(c2ccccc2)*)cc1; Cbz = O=C(OCc1ccccc1)*

How the values were obtained:
Assay in all cases: NCI-60 one-dose screen, 48 h (100 = growth as untreated, 0 = no growth, -100 = all killed)
Settings in all cases: 10 µM unless noted
[1] = system: DU-145 prostate
[2] = system: K-562 leukemia
[3] = system: MALME-3M melanoma
[4] = system: MDA-MB-231 breast
[5] = system: RXF 393 renal
[6] = system: SF-268 CNS
[7] = system: SF-295 CNS
[8] = system: SF-539 CNS
[9] = system: UACC-257 melanoma
[10] = system: M14 melanoma
[11] = system: HT29 colon
[12] = system: SNB-75 CNS
[13] = system: SNB-19 CNS
[14] = system: U251 CNS
[15] = system: PC-3 prostate
[16] = system: SK-MEL-5 melanoma
[17] = system: UACC-62 melanoma
[18] = system: LOX IMVI melanoma
[19] = system: SK-MEL-28 melanoma
[20] = system: HCT-15 colon

SMILES | growth [1] | growth [2] | growth [3] | growth [4] | growth [5] | growth [6] | growth [7] | growth [8] | growth [9] | growth [10] | growth [11] | growth [12] | growth [13] | growth [14] | growth [15] | growth [16] | growth [17] | growth [18] | growth [19] | growth [20]
N#CSCC(=O)c1ccc(Cl)cc1 | 30.2% (inactive) | 44.4% (inactive) | 54.8% (inactive) | 34.4% (inactive) | 25.6% (inactive) | 34.6% (inactive) | 49.4% (inactive) | 22.2% (inactive) | 82.3% (inactive) | 2.91% (active) | -19.4% (active) | 33% (inactive) | 81.9% (inactive) | 31.9% (inactive) | 45.5% (inactive) | 35.3% (inactive) | 51.5% (inactive) | 12.3% (inactive) | – | –
Nc1nc(N)c2c(ccc3c2ccn3Cc2cccc([N+](=O)[O-])c2)n1 | -97% (active) | 31.8% (inactive) | -82.7% (active) | -87.9% (active) | -83.6% (active) | -78% (active) | -93.3% (active) | -96.7% (active) | -78.9% (active) | -83.2% (active) | -60% (active) | -89.8% (active) | -92.2% (active) | -87.9% (active) | -54.1% (active) | -98% (active) | -94.8% (active) | – | -97.1% (active) | –
COC(=O)C(CSC(c1ccccc1)(c1ccccc1)c1ccccc1)NC(=O)C(CC(N)=O)NC(=O)OCc1ccccc1 (stereo not drawn) (Cbz-Asn-Cys(Trt)-OMe; configuration not given here) | 13.4% (inactive) | 25.4% (inactive) | 27.1% (inactive) | 12.5% (inactive) | 34.1% (inactive) | 18% (inactive) | 20.1% (inactive) | -22% (active) | 59.1% (inactive) | -57.4% (active) | 33.7% (inactive) | 20.3% (inactive) | 56.2% (inactive) | 50.2% (inactive) | – | 14.1% (inactive) | -11.7% (active) | -12% (active) | 24.4% (inactive) | –
N#Cc1ccc([N+](=O)[O-])o1 | 111% (inactive) | 105% (inactive) | 118% (inactive) | 105% (inactive) | 113% (inactive) | 103% (inactive) | 99.6% (inactive) | 101% (inactive) | 79.7% (inactive) | 97.9% (inactive) | 93.9% (inactive) | 109% (inactive) | 101% (inactive) | 90% (inactive) | – | 96.8% (inactive) | 95.4% (inactive) | 108% (inactive) | 106% (inactive) | –
Cc1cc(N)c2ccccc2[n+]1CCCCCCCCCC[n+]1c(C)cc(N)c2ccccc21 | 31.3% (inactive) and -73.8% (active) | -7.04% (active) and -39.8% (active) | -15.7% (active) and 10.5% (inactive) | 18.9% (inactive) and 1.88% (active) | -30.2% (active) | 23.2% (inactive) and 27.9% (inactive) | -45.6% (active) and 8.47% (active) | -8.43% (active) and -37.4% (active) | 33.5% (inactive) and 5.36% (active) | 3.53% (active) | 2.09% (active) and -13.8% (active) | 21.3% (inactive) and -8.96% (active) | 21.3% (inactive) and 12.5% (inactive) | -51.1% (active) and 15.5% (inactive) | – | -57.8% (active) and -99.9% (active) | -66.5% (active) and 1.93% (active) | – | -26.4% (active) | –
C=C(Cl)C(=NC(C)(C)C)Nc1ccccc1C | 87.1% (inactive) | 19.8% (inactive) | 83.9% (inactive) | 91.3% (inactive) | 103% (inactive) | 101% (inactive) | 99.3% (inactive) | 99.3% (inactive) | 100% (inactive) | 85.1% (inactive) | 37.6% (inactive) | 85.7% (inactive) | 95.3% (inactive) | 83.9% (inactive) | – | 95.4% (inactive) | 59.7% (inactive) | 81.1% (inactive) | – | –
Nc1ccc(SSc2ccc(N)cc2)cc1 | 111% (inactive) | – | 104% (inactive) | 82.4% (inactive) | 108% (inactive) | 106% (inactive) | 82.6% (inactive) | 106% (inactive) | 86.1% (inactive) | 97.7% (inactive) | 112% (inactive) | 102% (inactive) | 109% (inactive) | 76% (inactive) | 84.8% (inactive) | 89.6% (inactive) | 91.1% (inactive) | 79.6% (inactive) | 114% (inactive) | 88.6% (inactive)
CN(C)c1ccc(/C=N/N=C(\C#N)[S][Sn]([Cl])([c]2ccccc2)[c]2ccccc2)cc1 | 5.62% (active) | 3.13% (active) | -50.8% (active) | -12.7% (active) | -86.3% (active) | 42.9% (inactive) | 107% (inactive) | -16.3% (active) | 21.3% (inactive) | 4.46% (active) | 19.2% (inactive) | 8.38% (active) | 89.6% (inactive) | – | 68.6% (inactive) | 37% (inactive) | 34.7% (inactive) | -92.8% (active) | -48.7% (active) | –
c1ccc2c(c1)Nc1cc3ccccc3cc1N2 | 60.9% (inactive) | 20.9% (inactive) | 28.4% (inactive) | 33.1% (inactive) | 63.3% (inactive) | 66.2% (inactive) | 46.2% (inactive) | 39.1% (inactive) | 37.4% (inactive) | 23.9% (inactive) | 14.7% (inactive) | 32.6% (inactive) | 57.1% (inactive) | – | 24.9% (inactive) | -75.7% (active) | 52.9% (inactive) | 11.3% (inactive) | – | –
CCOc1ccc(-c2nc3ccc(-c4nc5ccc(N6CCN(C)CC6)cc5[nH]4)cc3[nH]2)cc1 | -100% (active) | 24.9% (inactive) | -87.8% (active) | -84.2% (active) | -86.2% (active) | -83.9% (active) | -81.9% (active) | -97.9% (active) | -64.8% (active) | -85.1% (active) | -68.3% (active) | -90.2% (active) | -96.2% (active) | – | -47.8% (active) | -96.7% (active) | -96.5% (active) | – | -88.6% (active) | –
CCC(CCCN(CC)CCc1ccccc1)OC(=O)c1cc(OC)c(OC)c(OC)c1 (stereo not drawn) | 104% (inactive) | 76.4% (inactive) | 98.9% (inactive) | 78.8% (inactive) | 89.7% (inactive) | 82.7% (inactive) | 90.1% (inactive) | 93.1% (inactive) | 85.4% (inactive) | 90.1% (inactive) | 57.3% (inactive) | 65.3% (inactive) | 92.3% (inactive) | – | 82.4% (inactive) | 91.3% (inactive) | 90.7% (inactive) | 80.9% (inactive) | 98.5% (inactive) | –
S=C(NCCNC(=S)[S][Sn]([c]1ccccc1)([c]1ccccc1)[c]1ccccc1)[S][Sn]([c]1ccccc1)([c]1ccccc1)[c]1ccccc1 | -96.1% (active) | – | -70.4% (active) | -82.1% (active) | -99.7% (active) | -90.9% (active) | -83.5% (active) | -81.7% (active) | -100% (active) | -94% (active) | -93.1% (active) | -60.8% (active) | -92.8% (active) | -100% (active) | -82.5% (active) | -100% (active) | -64.1% (active) | -86.5% (active) | -98.8% (active) | –
